Screens deposited in PubChem BioAssay by National Center for Advancing Translational Sciences (NCATS).
An excerpt weighted towards active compounds, which were near 19% of everything screened.
IL1B secr inh = inflammasome signaling inhibition, IL-1 beta readout; THP-1 LPS/ATP IL-1B secretion, AlphaLISA, 16 h; active compounds read low; activity change, % at 57.5 µM; 360,000 tested, 4.7% active; AID 743279; in the data active means activity change below about -50%; inconclusive means mostly about -30% to -49%; further: on the % scale 0 is the no-effect control and ±100 the full control effect
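THP-1 cells pretreated 1 hr with compounds (up to 57.5 uM final), then stimulated with LPS (250 ng/mL final) plus ATP (1.25 mM final); secreted IL-1B measured by AlphaLISA after 16 hr, decreased signal indicating inhibition.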
BCR signal inh = chronic active BCR signaling inhibition; 340,000 tested, 0.05% active; Potency, µM (doses to about 46.1 µM), inactives show top-dose activity change, negative = inhibition, hits mostly inhibitors; ABC-DLBCL IkBa-CBG/CBR reporter, luminescence ratio, 4 h; active means well fitted inhibition curve with a large enough effect in the signal ratio, with a control signal flat, not every such curve was filed as active; inconclusive means small, poorly fitted or top-dose-only effect, or effect the other way, or a change in a side signal; the % refers to the signal ratio;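 further: potency means the concentration at half of the fitted maximal effect; plate controls were basal doxycycline-induced cells for no effect and cells given 10 µM MG132 for full effect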
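TMD8 human ABC-DLBCL cells with doxycycline-inducible IκBα–green luciferase fusion and unfused red luciferase, in 0.5% FBS medium; compounds up to 46 uM, 4 h at 37C. Green/red luminescence ratio, filter-overlap corrected, fitted to concentration-response curves.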
MCF10A rerep = induces DNA re-replication in MCF 10a normal breast cells. MCF 10A DNA re-replication, Hoechst nuclear intensity, 48 h. Potency, µM (titrated, usually from 46.1 µM), for the others: top-dose activity, positive = re-replication, actives largely listed as activators. 350,000 tested, 2.9% active. AID 624296; further: potency means the concentration at half of the fitted maximal effect; % of control where 0% means no effect; nearly all actives have a fitted effect of over 50% in size
TDP1 cell noCPT = qHTS for Inhibitors of human tyrosyl-DNA phosphodiesterase 1 (TDP1): qHTS in cells in absence of CPT. DT40 Tdp1-/- hTDP1 cells, no CPT, ATP luminescence, 48 h. Potency, µM (doses to about 46.2 µM), for the others: at the top dose activity change, negative = growth inhibition, most hits filed as inhibitors. 420,000 tested, 15% active; further: potency means the concentration at half of the fitted maximal effect; on the % scale 0 is the no-effect control and ±100 the full control effect; nearly all actives have a fitted effect of over 55% in size
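Camptothecin absent (DMSO only). Human TDP1-complemented DT40 knockout cells, 400 cells/well, 37 °C for minimum 48 hr; ATP measured via CellTiter-Glo, 30 min dark incubation, luminescence.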
SW480 rereplic = inducers of DNA re-replication in SW480 colon cancer cells; SW480 DNA re-replication, Hoechst DNA content imaging, 48 h; Potency, µM (top dose mostly 46.1 µM), for inactives: top-dose re-replication activation, actives largely listed as activators; 340,000 tested, 1.8% active; AID 624297; further: potency means the concentration at half of the fitted maximal effect; % of control where 0% means no effect; nearly all actives have a fitted effect of over 55% in size
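Image-based DNA-content assay: after two days of treatment, nuclei were labelled with the DNA dye Hoechst and imaged, and hits were compounds raising the count of nuclei showing high fluorescence intensity.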
DT40 TDP1 CPT = DT40-hTDP1 cell growth loss with CPT; Potency, µM (top dose mostly 46.2 µM), for the others: top-dose activity change, negative = growth inhibition, usual class: inhibitors; chicken DT40 Tdp1-/-;hTDP1 cells + 20 nM CPT, ATP luminescence, 48 h; 420,000 tested, 12% active; further: potency means the concentration at half of the fitted maximal effect; on the % scale 0 is the no-effect control and ±100 the full control effect; nearly all actives have a fitted effect of over 55% in size
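Cell growth measured by CellTiter-Glo luminescence after a minimum 48 h, 37 C compound exposure with 20 nM CPT in Tdp1-knockout DT40 cells stably expressing hTDP1, seeded 400/well; qHTS titration format.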
An asterisk follows results filed as active; ? = inconclusive; . = no result given; [ ] = dose if it differs, or a comment. Unless noted, the call rests on the fitted dose curve; in most records, active means well fitted curve in the direction sought with a large enough effect; inconclusive means small, poorly fitted or top-dose-only effect, or another doubt; inactive means no such curve, though single readings can be large; an effect the other way counts as inactive or inconclusive.

SMILES | IL1B secr inh | BCR signal inh | MCF10A rerep | TDP1 cell noCPT | SW480 rereplic | DT40 TDP1 CPT
C/C(=N\Nc1cccc2cccnc12)c1ccc[nH]1 | -0.7 | -14.3% | 16.8% | 4.61µM* | -1.4% | 2.59µM*
CCOc1ccc(NS(=O)(=O)c2ccc(Cl)c(N=Nc3c(O)[nH]c(=S)[nH]c3=O)c2)cc1Br | 10.0 | . | . | ? | . | -10.2%
CC(=O)c1ccc(NC(=O)c2cccc(NC(=O)N3CCSc4ncccc43)c2)cc1 | . | . | . | -25.2% | . | -2.2%
CCn1c(-c2ccccc2F)nc2cc(NC(C)=O)cc(C(=O)N(C)Cc3ccccn3)c21 | . | . | . | -3.1% | . | 3.8%[9.04 µM]
CCOC(=O)C1CCN(C(=O)C2CCCN(S(=O)(=O)c3ccc(OCC)c(Cl)c3)C2)CC1 (configuration not stated) | 8.0 | 2.3% | 4.6% | 5.8µM* | 3.2% | 6.51µM*
Cc1cc(N(C)N)nc(NC(=O)NS(=O)(=O)c2ccccc2Cl)n1 | 20.3 | -0.7% | 0.5% | -3.4% | -7.9% | -0.8%
CC(C)(C)c1ccc(C(=O)N2CCC(=O)N(C(COCc3ccccc3)Cc3ccccc3)CC2)cc1 (configuration not stated) | -29.3 | ? | 20.6µM* | 20.6µM* | ? | 14.6µM*
CCC(C)[C@H]1O[C@]2(C=C[C@@H]1C)C[C@@H]1C[C@@H](C/C=C(\C)[C@@H](O[C@H]3C[C@H](OC)[C@@H](O[C@H]4C[C@H](OC)[C@H](NC(C)=O)[C@H](C)O4)[C@H](C)O3)[C@@H](C)/C=C/C=C3\CO[C@@H]4[C@H](O)C(C)=C[C@@H](C(=O)O1)[C@]34O)O2 (some centres not stated) | . | . | . | 2.66µM* | . | 4.22µM*
CCC(=O)Nc1cc(=O)[nH]c2nc(-c3ccc(Cl)cc3)nn12 | 17.3 | ? | -0.1% | 18.4µM* | 15.8% | ?
O=C(NN1C(=O)c2ccccc2NC1c1ccc([N+](=O)[O-])o1)c1ccc([N+](=O)[O-])cc1 (configuration not stated) | -103.8* | -3.5% | ? | 8.2µM* | ? | 18.4µM*
O=c1oc2ccc(Br)cc2cc1-c1nc2c(s1)CCc1ccccc1-2 | . | . | . | -14.6% | . | ?
COc1ccc(OC)c(-c2cc(C(=O)Nc3cccc(Cl)c3C)no2)c1 | . | . | . | -28.4% | . | -16.5%
CN1CCN(C(c2ccc(F)cc2)c2sc3nc(-c4ccco4)nn3c2O)CC1 (configuration not stated) | . | -4.6% | . | -6.6% | . | -15.8%
O=C(COC(=O)c1ccc2c(c1[N+](=O)[O-])C(=O)c1ccccc1C2=O)NC1CC1 | -76.5* | ? | ? | ? | ? | 3.66µM*
N#Cc1ccc(NS(=O)(=O)c2ccc(-c3cnc(C4CC4)o3)cc2)cc1 | . | . | . | ? | . | 18.4µM*
COc1ccc(C(=S)N2CCOCC2)cc1OC(=O)c1ccccc1Cl | 10.0 | -4.6% | -14.0% | -5.7% | -8.4% | 0.5%
CCOCCCN1C(=O)CN(C2CCCCCC2)C(=O)C1c1ccc(OC(C)C)c(OC)c1 (configuration not stated) | . | 1.7% | . | -22.4% | . | -27.7%
CCOc1ccccc1Nc1nc2ccccc2n1C(C)C | -20.1 | 3.9% | 16.7% | ? | 15.2% | ?
CCOC(=O)C1=C(CCc2ccccc2)NC(=O)NC1c1cccc([N+](=O)[O-])c1 (configuration not stated) | -24.6 | 6.3% | 3.0% | -19.4% | ? | -7.4%
O=c1[nH]cnc2c1ncn2[C@@H]1O[C@H](COS(=O)(=O)O)[C@@H](O)[C@H]1O | -3.5 | 1.5% | 3.0% | ? | 9.6% | 3.66µM*
Cc1ccc(C2CC(=O)C=C(NCC(C)C)C2)cc1 (configuration not stated) | -22.4 | 0.9% | ? | 20.6µM* | -12.3% | ?
CN(C)CC[C@@](O)(c1ccccc1)c1ccccc1Cl | . | . | -1.4% | . | -2.8% | .
CCOC(=O)Cn1cnc(-c2ccc([N+](=O)[O-])cc2)c1 | 20.4 | -10.9% | 6.1% | 0.7% | -4.4% | 6.0%
CCN=C1S/C(=C\c2cc(OCC)c(O)cc2Br)C(=O)N1CC | -20.0 | 1.3% | 18.4µM* | 11.6µM* | ? | 20.6µM*
